# Measured values taken from the supplement of paper PMC8728848.
# About 410 targets per protein were measured; listed, in parts, are those with the strongest signals and a random draw of the rest.
# Legend:
# Experiment in all cases: glycan array binding signal (z-score within array); higher = stronger binding
# Conditions in all cases: glycan notation: IUPAC condensed, linker removed
# [1] = target: Fuc(a1-2)Gal(b1-3)GalNAc(a1-3)[Fuc(a1-2)]Gal(b1-4)GlcNAc
# Procedure, shortened: (§1)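 From the Consortium for Functional Glycomics database, 3228 arrays were curated, keeping only those whose protein sequence was available. Binding is given as a within-array Z-score averaged across arrays sharing a protein sequence and across linkers. Negative Z-scores can be read as non-binding.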
# [2] = target: Fuc(a1-2)Gal(b1-3)GlcNAc(b1-3)GalNAc
# Procedure, shortened: as §1
# [3] = target: Fuc(a1-2)Gal(b1-3)GlcNAc(b1-3)[Neu5Ac(a2-6)Gal(b1-4)GlcNAc(b1-6)]Gal(b1-4)Glc
# Procedure, shortened: as §1
# [4] = target: Fuc(a1-2)Gal(b1-3)[Fuc(a1-4)]GlcNAc
# Procedure, shortened: as §1
# [5] = target: Fuc(a1-2)Gal(b1-4)GlcNAc(b1-2)Man(a1-3)[Fuc(a1-2)Gal(b1-4)GlcNAc(b1-2)Man(a1-6)]Man(b1-4)GlcNAc(b1-4)[Fuc(a1-6)]GlcNAc
# Procedure, shortened: as §1
# [6] = target: Fuc(a1-2)Gal(b1-4)GlcNAc(b1-2)[Fuc(a1-2)Gal(b1-4)GlcNAc(b1-4)]Man(a1-3)[Fuc(a1-2)Gal(b1-4)GlcNAc(b1-2)Man(a1-6)]Man(b1-4)GlcNAc(b1-4)GlcNAc
# Procedure, shortened: as §1
# [7] = target: Fuc(a1-2)Gal(b1-4)GlcNAc(b1-3)Gal(b1-4)GlcNAc(b1-2)Man(a1-3)[Fuc(a1-2)Gal(b1-4)GlcNAc(b1-3)Gal(b1-4)GlcNAc(b1-2)Man(a1-6)]Man(b1-4)GlcNAc(b1-4)GlcNAc
# Procedure, shortened: as §1
# [8] = target: Fuc(a1-2)Gal(b1-4)GlcNAc6S
# Procedure, shortened: as §1
# [9] = target: Fuc(a1-2)Gal(b1-4)[Fuc(a1-3)]GlcNAc(b1-3)Gal(b1-4)[Fuc(a1-3)]GlcNAc
# Procedure, shortened: as §1
# [10] = target: Fuc(a1-2)Gal(b1-4)[Fuc(a1-3)]GlcNAc(b1-3)Gal(b1-4)[Fuc(a1-3)]GlcNAc(b1-3)Gal(b1-4)[Fuc(a1-3)]GlcNAc
# Procedure, shortened: as §1
# Fuc(a1-2)[Gal(a1-3)]Gal = target: Fuc(a1-2)[Gal(a1-3)]Gal
# Procedure, shortened: as §1
# [11] = target: Fuc(a1-2)[Gal(a1-3)]Gal(b1-3)GlcNAc(b1-6)GalNAc
# Procedure, shortened: as §1
# [12] = target: Fuc(a1-2)[Gal(a1-3)]Gal(b1-4)GlcNAc
# Procedure, shortened: as §1
# [13] = target: Fuc(a1-2)[GalNAc(a1-3)]Gal(b1-3)GlcNAc(b1-6)GalNAc
# Procedure, shortened: as §1
# [14] = target: Fuc(a1-2)[GalNAc(a1-3)]Gal(b1-4)GlcNAc(b1-3)Gal(b1-4)GlcNAc(b1-3)Gal(b1-4)GlcNAc
# Procedure, shortened: as §1
# [15] = target: Fuc(a1-3)[Gal(b1-4)]GlcNAc(b1-3)Gal(b1-4)[Fuc(a1-3)]GlcNAc(b1-3)Gal(b1-4)[Fuc(a1-3)]GlcNAc
# Procedure, shortened: as §1
# [16] = target: Fuc(a1-3)[GalNAc(b1-4)]GlcNAc
# Procedure, shortened: as §1
# Gal(a1-3)Gal = target: Gal(a1-3)Gal
# Procedure, shortened: as §1
# [17] = target: Gal(a1-3)Gal(b1-3)[Fuc(a1-4)]GlcNAc(b1-2)Man(a1-3)[Gal(a1-3)Gal(b1-3)[Fuc(a1-4)]GlcNAc(b1-2)Man(a1-6)]Man(b1-4)GlcNAc(b1-4)GlcNAc
# Procedure, shortened: as §1
# Gal(a1-4)Gal(b1-4)Glc = target: Gal(a1-4)Gal(b1-4)Glc
# Procedure, shortened: as §1
# [18] = target: Gal(a1-4)Gal(b1-4)GlcNAc(b1-3)Gal(b1-4)Glc
# Procedure, shortened: as §1
# Gal(b1-3)Gal(b1-4)GlcNAc = target: Gal(b1-3)Gal(b1-4)GlcNAc
# Procedure, shortened: as §1
# [19] = target: Gal(b1-3)GalNAc(a1-3)[Fuc(a1-2)]Gal(b1-4)Glc
# Procedure, shortened: as §1
# [20] = target: Gal(b1-3)GlcNAc(b1-2)Man(a1-3)[Gal(b1-3)GlcNAc(b1-2)Man(a1-6)]Man(b1-4)GlcNAc(b1-4)[Fuc(a1-6)]GlcNAc
# Procedure, shortened: as §1
# [21] = target: Gal(b1-3)GlcNAc(b1-2)Man(a1-3)[GlcNAc(b1-4)][Gal(b1-3)GlcNAc(b1-2)Man(a1-6)]Man(b1-4)GlcNAc(b1-4)GlcNAc
# Procedure, shortened: as §1
# Gal(b1-4)GlcNAc(b1-2)Man = target: Gal(b1-4)GlcNAc(b1-2)Man
# Procedure, shortened: as §1
# [22] = target: Gal(b1-4)GlcNAc(b1-2)Man(a1-3)[GlcNAc(b1-2)Man(a1-6)]Man(b1-4)GlcNAc(b1-4)GlcNAc
# Procedure, shortened: as §1
# [23] = target: Gal(b1-4)GlcNAc(b1-3)Gal(b1-3)GalNAc
# Procedure, shortened: as §1
# Gal3S6S(b1-4)GlcNAc = target: Gal3S6S(b1-4)GlcNAc
# Procedure, shortened: as §1
# [24] = target: GalNAc(b1-4)GlcNAc(b1-3)GalNAc(b1-4)GlcNAc
# Procedure, shortened: as §1
binder,measurement,setting,value
LecB PA14 (Pseudomonas aeruginosa) (protein) MATQGVFTLPANTQFGVTAFANSAGTQTVNVQVNNETVATFTGQSTNNAIIGSKVLNSGGGGKVQILVSVNGRSSDLVSAQVILANELNFALVGSEDSTDNDYNDAVVVINWPLG,glycan array binding signal (z-score),[1],0.586
same,glycan array binding signal (z-score),[2],0.422
same,glycan array binding signal (z-score),[3],0.308
same,glycan array binding signal (z-score),[4],2.93
same,glycan array binding signal (z-score),[5],2.75
same,glycan array binding signal (z-score),[6],4.68
same,glycan array binding signal (z-score),[7],7.45
same,glycan array binding signal (z-score),[8],-0.469
same,glycan array binding signal (z-score),[9],10.2
same,glycan array binding signal (z-score),[10],7.29
same,glycan array binding signal (z-score),Fuc(a1-2)[Gal(a1-3)]Gal,-0.002
same,glycan array binding signal (z-score),[11],-0.543
same,glycan array binding signal (z-score),[12],-0.7
same,glycan array binding signal (z-score),[13],-0.191
same,glycan array binding signal (z-score),[14],-0.182
same,glycan array binding signal (z-score),[15],4.17
same,glycan array binding signal (z-score),[16],5.42
same,glycan array binding signal (z-score),Gal(a1-3)Gal,-0.72
same,glycan array binding signal (z-score),[17],2.54
same,glycan array binding signal (z-score),Gal(a1-4)Gal(b1-4)Glc,-0.633
same,glycan array binding signal (z-score),[18],0.061
same,glycan array binding signal (z-score),Gal(b1-3)Gal(b1-4)GlcNAc,-0.517
same,glycan array binding signal (z-score),[19],-0.227
same,glycan array binding signal (z-score),[20],0.647
same,glycan array binding signal (z-score),[21],0.447
same,glycan array binding signal (z-score),Gal(b1-4)GlcNAc(b1-2)Man,-0.837
same,glycan array binding signal (z-score),[22],0.016
same,glycan array binding signal (z-score),[23],-0.179
same,glycan array binding signal (z-score),Gal3S6S(b1-4)GlcNAc,-0.745
same,glycan array binding signal (z-score),[24],-0.272
